# Experimental data: PubChem BioAssay AID720532 (National Center for Advancing Translational Sciences (NCATS), 2013)
# “And” between values parts separate entries of the source, which are not always exact repeats. Equal entries are not always repeated. About 1,200 (6.7%) of roughly 18,000 compounds were called active. Where a call stands in place of a potency, no number is given. Another 16% or so got no clear call; they are omitted. The full list was thinned out, with actives kept by preference. A number with no mark means an inactive call. The call rests on the fitted dose curve; tested in HEK293 cells.
# Assay: qHTS for Inhibitors of binding or entry into cells for Marburg Virus
# Settings: Marburg virus pseudotype entry/binding inhibition, cell-based; series mostly up to 49.2 µM
# Potency means the concentration at half of the fitted maximal effect.
Structure (SMILES),"activity change, negative = inhibition",Potency
CN(Cc1ccccc1F)c1cc2c(c3c1ccn3C)C1CCC2O1 (centres undefined),inactive,–
Cc1cc(N(C)C)nc(Cl)n1,inactive,–
CC(C)=CCC[C@]1(C)[C@@H](CC=C(C)C)C[C@@]2(CC=C(C)C)C(=O)[C@]1(C(=O)C(C)C)C(=O)C(CC=C(C)C)=C2O,–,15.8 µM (active)
CC(C)(C)OC(=O)Nc1ccc(OCc2cn(CC(=O)c3ccc(O)cc3)nn2)cc1,inactive,–
CN1CCN2c3ccccc3Cc3ccccc3[C@@H]2C1,–,15.8 µM (active)
O=S1(=O)CC(O)c2cc(Br)ccc2N1Cc1cccc(F)c1 (centres undefined),inactive,–
CCOC(=O)CN1C(=O)NC(CCc2ccccc2)C(C(C)=O)=C1C (centres undefined),3.64% [at 8.59 µM],–
CCCCN1CC(COCc2ccccc2)OCCS1(=O)=O (centres undefined),inactive,–
C=CCN1C(=O)N(Cc2ccccc2)c2ccccc2S1(=O)=O,inactive,–
CC[C@@]12C=C(/C=C/c3ccccc3)[C@](CC)(C1)[C@H](c1ccccc1)CC2=O,inactive,–
CCOC(=O)N1CCC(N2CCOc3ccc(CN4CCC(O)(c5cccnc5)CC4)cc3C2)CC1,inactive,–
CC(=O)Oc1c2c(c3c(c1CC=C(C)C)O[C@@]14C(=CC5CC1C(C)(C)OC4(C/C=C(\C)C(=O)O)C5=O)C3=O)OC(C)(CCC=C(C)C)C=C2 (some centres undefined),–,3.55 µM (active)
CC[C@H]1C[C@H](C=CCC(C(=O)OC)C(=O)OC)OP(=O)(OC)O1 (some centres undefined),inactive,–
COc1ccc(-c2nc(-c3ccccc3)oc2Nc2ccc3ccccc3c2)cc1,inactive,–
COC(=O)C1=C(C(=O)OC)[C@@H]2N(C)c3ccccc3[C@@]23C[C@@H](C(=O)OC)N(C(=O)c2ccco2)C3=N1,74% [at 8.59 µM],–
CCCCN1CC(CO)Oc2cccc(F)c2S1(=O)=O (centres undefined),inactive,–
Nc1nc2nc(Cl)[nH]c2c(=O)[nH]1,inactive,–
COCOc1cc(OC)ccc1C(=O)/C=C/c1ccc([N+](=O)[O-])cc1,inactive,–
CC(C)[C@H]1CC[C@@H](C)C[C@H]1O,inactive,–
COc1ccc([C@H]2C[C@@H](n3cc(COC(=O)c4ccccc4)nn3)[C@H](O)CN2C(=O)c2cccs2)cc1,inactive,–
Cc1ccc(-c2ccc(CN3C(C(C)C)C(=O)N(Cc4cn(CCC5OCCCO5)nn4)CCS3(=O)=O)cc2)cc1 (centres undefined),inactive,–
C=CCN(Cc1ccc([N+](=O)[O-])cc1)S(=O)(=O)C=C,inactive,–
CCOCCOC(=O)C(C)Oc1ccc(Oc2ncc(C(F)(F)F)cc2Cl)cc1 (centres undefined),inactive,–
O=C1CCC[C@@H]2CC(N3CCCCC3)C[C@@H]3CCN1[C@H]23 (some centres undefined),inactive,–
COC(=O)CCCC1=CC2=C(c3ccccc3)C(=O)C(C)(OC(=O)C3CCCC3)C(=O)C2=CN1c1ccc(OC)cc1 (centres undefined),-5.26% [at 8.59 µM],–

Structure (SMILES),"activity change, negative = inhibition",Potency
COC(=O)C12C[C@H](C)C3C(C)C(c4ccccc4C31)N2C(=O)C(F)(F)F (some centres undefined),-25.2% [at 8.59 µM],–
CCOC(OCC)OCC,inactive,–
N#Cc1c(Cl)c(Cl)c(Cl)c(C#N)c1Cl,–,1.12 µM (active)
COc1ccccc1C1CN(CCNC(=O)C2=CCCC2)Cc2ccccc2O1 (centres undefined),inactive,–
CCCCN1CC(COc2ccccc2)Oc2cccc(F)c2S1(=O)=O (centres undefined),inactive,–
C[C@H]1C/C=C/[C@@H]2[C@@H]3O[C@]3(C)[C@@H](C)[C@H]3[C@H](Cc4ccccc4)NC(=O)[C@]32OC(=O)O/C=C/[C@](C)(O)C1=O,–,0.251 µM (active)
CCCCCC(=O)N1C[C@@H](O)[C@H](n2cc(C3CC3)nn2)C[C@H]1c1ccc(OC)cc1,inactive,–
OC[C@H]1O[C@H](C#Cc2ccccc2)C=C[C@H]1O,19.6% [at 8.59 µM],–
CC1(OC(=O)c2ccc(Cl)nc2)C(=O)Cc2cc(-c3ccsc3)ncc2C1=O (centres undefined),-19.4% [at 8.59 µM],–
COc1ccc(Nc2ncnc3ccc(OC)cc23)cc1,inactive,–
CCCC(C(=O)OCCN(CC)CC)(c1ccccc1)c1ccccc1,–,15.8 µM (active)
CC[C@H](C)[C@H](NC(=O)[C@@H](N)CCC(=O)O)C(=O)N[C@@H](CC(C)C)C(=O)N[C@@H](CC(=O)O)C(=O)N[C@H](C(=O)N1CCC[C@H]1C(=O)N[C@@H](CO)C(=O)N[C@H](C(=O)O)[C@@H](C)O)C(C)C,inactive,–
CC[C@@H]1CN2CC[C@@H]1C[C@H]2[C@H](O)c1ccnc2ccc(OC)cc12,–,31.6 µM (active)
CSc1ccccc1N1CCN(CCCCCC(=O)NC2CCCc3ccccc32)CC1 (centres undefined),–,10 µM (active)
COC(=O)C1(C(C)=O)CC2=CC[C@H]3C(=O)N(c4ccccc4)C(=O)[C@H]3[C@@H]2Cc2ccccc2[C@@H]1C[N+](=O)[O-] (some centres undefined),inactive,–
FCOC(C(F)(F)F)C(F)(F)F,inactive,–
C[C@@H]1[C@@H](c2ccccc2)Oc2c(Cl)cccc2S(=O)(=O)N1Cc1ccc(Cl)cc1,inactive,–
CCCCCCN1C[C@@H](O)[C@H](n2cc(C3CC3)nn2)C[C@H]1c1ccccc1,inactive,–
CCCCCCCC[C@@H](O)/C=C/C=C/C=C\[C@@H](O)CCCC(=O)O,inactive,–
C[C@@H]1C(c2ccccc2)=Cc2[nH]c(=O)[nH]c2C[C@@H]1C(=O)N1CCCC1,7.81% [at 8.59 µM],–
CC(C)(CO)CNC(=O)c1ccc2[nH]c(O)c(N=Nc3ccc(S(N)(=O)=O)cc3)c2c1,inactive,–
CC(=O)C1=C(C)N(Cc2ccccc2)C(=O)NC1c1cccs1 (centres undefined),3.55% [at 8.59 µM],–
CC1=C2[C@@H](O)[C@H]([C@@H](C)C(=O)NCCC(C)C)CC[C@@]2(C)C=CC1=O,inactive,–
CC(C)[C@@H](CC(=O)N[C@@H]1CCNC[C@H]1C(=O)N[C@H](CC(=O)N[C@@H](CCC(=O)O)CC(=O)O)Cc1ccccc1)NC(=O)C[C@H](CO)NC(=O)[C@@H]1CNCC[C@H]1N,inactive,–
COC(=O)C1=C(C)N(Cc2ccccc2)C(=NCCc2ccc([N+](=O)[O-])cc2)NC1c1cccc(F)c1 (centres undefined),9.24% [at 8.59 µM],–

Structure (SMILES),"activity change, negative = inhibition",Potency
c1ccc(CCCCN2CCC(c3ccccc3)CC2)cc1,–,14.1 µM (active)
COC12CC[C@@]3(C[C@@H]1C(C)(O)C(C)(C)C)[C@H]1Cc4ccc(O)c5c4[C@@]3(CCN1CC1CC1)[C@H]2O5 (some centres undefined),–,15.8 µM (active)
CCC(=O)C[C@@H](NC(=O)OC)c1ccccc1,-1.71% [at 8.59 µM],–
CCCC[C@]12Cc3cc(C#N)ccc3[C@H](O1)c1c(cc(-c3ccccc3)oc1=O)O2,9.58% [at 8.59 µM],–
O=C1OCCN1C(=O)[C@H]1[C@H](c2ccccc2)C(c2ccc(F)cc2)=NN1c1ccccc1,inactive,–
C[C@@H]1C[C@H]2CC[C@H](O2)[C@H](C)C(=O)O[C@@H](C)C[C@@H]2CC[C@@H](O2)[C@@H](C)C(=O)O[C@H](C)C[C@H]2CC[C@H](O2)[C@H](C)C(=O)O[C@@H](C)C[C@@H]2CC[C@@H](O2)[C@@H](C)C(=O)O1,–,0.631 µM (active)
COC(=O)[C@H]1[C@@H](c2ccccc2)NC(=O)O[C@@H]1C,55.5% [at 8.59 µM],–
O=C(C1CCCCC1)N1C[C@@H](n2cc(C3CC3)nn2)[C@@H](O)C[C@@H]1c1ccccc1,inactive,–
CO/N=C(/C(=O)N[C@@H]1C(=O)N2C(C(=O)O)=C(Cn3nnc(C)n3)CS[C@H]12)c1csc(N)n1,inactive,–
COc1ccc2[nH]cc(CCNCc3ccc(Br)cc3)c2c1,–,15.8 µM (active)
CC(=O)N1CCN(Cc2cc(=O)oc3cc(C)ccc23)CC1,inactive,–
Oc1c(Cl)cc(Cl)c(Cl)c1Cc1c(O)c(Cl)cc(Cl)c1Cl,–,15.8 µM (active)
O=S1(=O)CC(N2CCC(Cc3ccccc3)CC2)CN1Cc1ccccc1 (centres undefined),inactive,–
CCCCC/C=C\CC1OC1CCCCCCCC(=O)O (centres undefined),inactive,–
CO[C@H]1[C@H](NC(=O)C(C)C)c2ccccc2C12CCN(Cc1cnc(N(C)C)s1)CC2,inactive,–
COC(=O)N[C@@H](c1ccccc1)[C@]1(C(=O)OC)CCCC1=O,-27.3% [at 8.59 µM],–
COc1cc(Nc2nccc(-c3cnn4ncccc34)n2)cc(OC)c1,–,3.53 µM (active)
Cc1ccccc1Nc1oc(-c2ccccc2)nc1C(C)(C)C,-15% [at 8.59 µM],–
CC(C)(C)OC(=O)NCCCCC1=CC2=CC(=O)C(C)(OC(=O)c3cccs3)C(=O)C2=CO1 (centres undefined),inactive,–
Cc1ccc(S(=O)(=O)N2CCC(=O)N([C@H](COCc3ccccc3)Cc3ccccc3)CC2)cc1,inactive,–
CN1CCCC1CCO[C@@](C)(c1ccccc1)c1ccc(Cl)cc1 (some centres undefined),–,10 µM (active)
CCN(CC)CCCC(C)Nc1ccnc2cc(Cl)ccc12 (centres undefined),–,10 µM (active) and 5.01 µM (active)
CCN(CCNC(=O)[C@H]1C=C(OC)C(=O)C[C@@H]2c3ccccc3C[C@]12C)C(C)=O,0.4% [at 8.59 µM],–
CC(C)CNc1cccc2c1S(=O)(=O)N[C@H](CC(C)C)CO2,inactive,–
